Experimental data as given in PubChem BioAssay (NCI).
About 83,000 compounds went through this panel and 20% of them were active in at least one assay; those are over-represented in the sample as a whole.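 Negative percent growth values reflect cell death: -40 means 40% of the cells present at the start died, and -100 means all died.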 A number with no mark means an inactive call. Activity calls are given as the source filed them. The calls were made as follows: active = growth percent below 10; inactive = the rest.

What follows are compounds tested on HL-60(TB) leukemia (assay: NCI-60 one-dose screen, 48 h (100 = growth as untreated, 0 = no growth, -100 = all killed)). Details: 10 µM unless noted.

Row | Compound | growth
1 | O=c1cc(N/N=C/c2ccc(F)cc2)c2cc(Cl)ccc2[nH]1 | -9.23% (active)
2 | O=C(Nc1ncc(Cc2cccc(C(F)(F)F)c2)s1)c1ccc2c(c1)OCCO2 | -46.6% (active)
3 | COc1ccc(/C=C2\CN(Cc3cn(CCCNc4ccnc5cc(Cl)ccc45)nn3)C/C(=C\c3ccc(OC)c(OC)c3)C2=O)cc1OC | -38% (active)
4 | O=c1ccccc(-c2ccc(Br)cc2)c1O | -35.9% (active)
5 | CCN(CC)CC(O)c1cc(-c2ccc(Cl)cc2)nc2c(C)c(Cl)ccc12 (configuration not stated) | -71.5% (active)
6 | c1ccc(Nc2ncc3c(n2)-c2cccn2CC3)cc1 | 107%
7 | CC1(C)CC[C@]2(c3nnc(-c4ccncc4)o3)CC[C@]3(C)C(=CC[C@@H]4[C@@]5(C)CCC(=O)C(C)(C)[C@@H]5CC[C@]43C)[C@@H]2C1 | 30.7%
8 | COc1cc(C(=O)/C=C/c2ccc(OCCCCCC[P+](c3ccccc3)(c3ccccc3)c3ccccc3)cc2)cc(OC)c1OC | 11.5%
9 | Cc1ccc(NC(=O)c2cc(-c3nc4ccccc4s3)c(=O)n(NS(=O)(=O)c3ccc(Cl)cc3)c2N)cc1 | 101%
10 | CC(C)=CCC[C@](C)(O)[C@H]1CC[C@]2(C)[C@@H]1CC[C@@H]1[C@@]3(C)C/C(=C/c4ccco4)C(=O)C(C)(C)[C@@H]3CC[C@]12C | 119%
11 | COC(=O)c1c2c(c(C)[n+]([O-])c1C)C(=O)C=CC2=O | -7.95% (active)
12 | C=C[C@]1(C)C=C2C(=O)[C@@]3(O)OC[C@@]4(CCCC(C)(C)C43O)C2(O)C(O)C1 (some centres not stated) | -73.9% (active)
13 | COc1ccc(/C=N/NC(=O)c2cnn3c2NC(c2ccccc2)C3)cc1OC1CCCC1 (configuration not stated) | 101%
14 | CCCCCCCCCCCCCCCCCCOc1ccccc1CCCOP(=O)(O)OCC[N+](C)(C)C | 21.9%
15 | O=C(O)COc1ccc2c(=O)c3sc4c(=O)c5ccccc5c(=O)c4c3c(=O)c2c1 | 42.7%
16 | Brc1ccc2[nH]cc(-c3nc(-c4c[nH]c5ccncc45)cs3)c2c1 | -55.4% (active)
17 | COc1ccc(-c2cscc2N)cc1 | 18.7% [100 µM]
18 | Cn1ccc2c3c(ccc21)CC3=O | 113%
19 | Cc1ccc(C2CC(c3cccc(Nc4ccncc4)c3)=NN2c2cc(Cl)cc(Cl)c2)cc1 (configuration not stated) | 14.8%

Row | Compound | growth
20 | CCc1c2c(nc3ccc(OC(=O)OCc4ccc(B5OC(C)(C)C(C)(C)O5)cc4)cc13)-c1cc3c(c(=O)n1C2)COC(=O)[C@]3(O)CC | 12%
21 | COc1cc(/C=C/c2cc(/C=C/c3ccc(O)c(OC)c3)[nH]c(=O)n2)ccc1O | 61.3%
22 | O=c1cc(CNc2cc(F)cc(F)c2)c2ccc(I)cc2[nH]1 | -32.6% (active)
23 | CCOC(=O)C#Cc1c(C(=O)OCC)nnn1Cc1ccc([N+](=O)[O-])cc1 | 55.4%
24 | COc1ccccc1NC(=O)Nc1ccc(-c2nc3ccccc3o2)cc1 | 88.5%
25 | C=CCN(CC#N)CC=C | 106%
26 | O=C(Nc1cccnc1Nc1ccc(Cl)cc1)c1cn(Cc2ccc(F)cc2)nn1 | 109%
27 | CCC(=O)OC1CCC2C3CCC(=O)OC3C(C)(CCC(=O)O)CC12C (configuration not stated) | -23.2% (active)
28 | O=C(O)c1cccc2cccc(-c3c4ccc(=O)c(O)c-4oc4c(O)c(O)ccc34)c12 | 67.6%
29 | COc1cc(/C=C/c2cc(/C=C/c3ccc(O)c(OC)c3)n(C(=O)Cc3ccccc3)n2)ccc1O | -9.93% (active)
30 | O=C(NCCNc1cc(-c2cn(-c3ccccc3)nc2-c2cccc(O)c2)ccn1)Nc1ccccc1 | 29.9%
31 | CNS(=O)(=O)c1n[nH]nc1-c1cc(C(C)(C)C)c(O)c(C(C)(C)C)c1 | 95%
32 | O=C(C[n+]1ccn(CC(OCc2ccc(Cl)cc2Cl)c2ccc(Cl)cc2Cl)c1)c1ccc(F)cc1 (configuration not stated) | -51.8% (active)
33 | CNC(=S)N/N=C/CSC/C=N/NC(=S)NC | 85%
34 | Clc1ccccc1Nc1nnc(-c2ccncc2)s1 | 79.1%
35 | O=C(CC(NC(=O)OCc1ccccc1)C(=O)OCc1ccccc1)OCc1ccccc1 (configuration not stated) | 126%
36 | C/C=C(\C)C(=O)N[C@H]1[C@@H](OC(C)=O)C[C@]2(C)C3CC[C@@]4(C)C(CC[C@@H]4C(C)N(C)C)C3CCC2[C@H]1O (some centres not stated) | 70.5%
37 | NC(N)=N/N=C/c1ccc([N+](=O)[O-])o1 | 76.1%
